# From PubChem BioAssay
# Test: MRP1 drug-resistance reversers in H69AR cells – cell-based, doxorubicin co-treatment, pilot screen (AID 601)
# Settings: H69AR cells + 2 uM doxorubicin, CellTiter-Glo, 72 h; measured here: viability with 2 uM doxorubicin; at 10 µM; stronger effect = lower value
row,Structure (SMILES),viability
1,O=C(O)c1[nH]nc2c1COc1ccccc1-2,93.3%
2,O=C(Nc1ccc(Cl)cc1C(=O)Nc1ccncc1)c1ccco1,60.5%
3,CCNC(=O)CC(=O)Nc1ccccc1C(=O)O,96.9%
4,COCCOC(=O)c1[nH]c2c(c1C)C(=O)CC(c1ccc(N(C)C)cc1)C2 (stereo not given),104%
5,CCOC(=O)c1ccccc1NC(=O)N1CCn2c(C)ccc2C1CC (stereo not given),83.2%
6,COc1ccc2[nH]c(=O)c(CN(C(=O)c3cccnc3)c3ccccc3OC)cc2c1,91.3%
7,CC(=O)Nc1ccc(S(=O)(=O)Nc2nc3n(n2)C(c2ccccc2)CC(=O)N3)cc1 (stereo not given),99.9%
8,CCOC(=O)CC1=C(C(=O)OCC)C(c2ccc(C)o2)C(C#N)=C(N)O1 (stereo not given),77.3%
9,COc1ccc(S(=O)(=O)N2CCOCC2)cc1C(=O)Nc1cc(C)on1,85.8%
10,COC(=O)c1ccccc1NC(=O)C1CC(=O)N(c2ccccc2)C1 (stereo not given),80.9%
11,Cn1c(SCC(N)=O)nnc1C1CCN(S(=O)(=O)c2ccccc2C(F)(F)F)CC1,96.5%
12,C=CCc1cc(OC)ccc1OCC(O)CN1CCN(c2ccc(OC)cc2)CC1 (stereo not given),104%
13,O=C(Nc1nnc(COc2ccc(F)cc2)s1)c1cccs1,84.9%
14,CC(C)(C)n1nnnc1CN1CCC(NC(=O)NC2CCCCC2)CC1,91.3%
15,C=CCn1c(Cc2cccs2)nnc1SCC(=O)Nc1ccc(OC)c(OC)c1,90.3%
16,CC(C)(C)c1cc(C(=S)N2CCN(CCO)CC2)cc(C(C)(C)C)c1O,78.8%
17,COc1cccc(-c2nnc3sc(-c4ccc(C)cc4)nn23)c1,78.8%
18,O=C(CSc1ncn[nH]1)c1ccco1,98.5%
19,Cc1ccccc1C(=O)Nc1c(C(=O)N2CCCC2)cnn1-c1ccccc1,82%
20,CCCS(=O)(=O)Nc1c(C(=O)O)[nH]c2ccccc12,106%

row,Structure (SMILES),viability
1,CCOC(=O)Nc1sc(=S)n(C)c1C,94.9%
2,CC1(C)C(=O)Nc2ccccc2N1C(=O)COC(=O)Cn1cnc2ccccc2c1=O,94.5%
3,O=C(CNC(=O)c1ccccc1C(=O)O)c1ccccc1,82.8%
4,Cc1ccc(F)cc1NC(=O)Cc1nn(C)c(=O)c2ccccc12,77.6%
5,CCN1CCN(C(=O)c2ccc3c(=O)n(C4CCCC4)c(=S)[nH]c3c2)CC1,74.8%
6,O=C(NC1CCS(=O)(=O)C1)N1CCCCC1 (stereo not given),88.3%
7,COc1ccc(NC(=O)CCCN2C(=O)C3C4C=CC(C4)C3C2=O)c(OC)c1 (stereo not given),97.1%
8,COc1ccc(S(=O)(=O)N(C)c2ccc(C(=O)N3CCOCC3)cc2)cc1,91.5%
9,Cc1cccc(NC(=O)Cn2c(=O)n(C)c3ccccc32)c1,92.9%
10,CC1(C)Cc2c(sc3ncnc(N)c23)CO1,87.3%
11,Cn1c(=O)c(-c2ccccc2)nn2c3ccccc3nc12,91.6%
12,COc1cccc(NC(=O)NC2(C(F)(F)F)Oc3ccccc3O2)c1,48.1%
13,COc1ccc2nc3oc(C(=O)NC4CCN(Cc5ccccc5)CC4)cc3cc2c1,80.9%
14,Cc1ccc(S(=O)(=O)N2CCN(C(=O)CN3C(=O)NC4(CCOc5ccccc54)C3=O)CC2)cc1 (stereo not given),99.8%
15,O=S(=O)(c1cccc2nsnc12)N1CCN(c2ncccn2)CC1,94.9%
16,Cc1ccc(C(=O)N2CCCC(c3nc4c(nnn4Cc4ccccc4)c(=O)[nH]3)C2)cc1 (stereo not given),58.9%
17,O=C(C1CCN(S(=O)(=O)Cc2ccccc2)CC1)N1CCN(c2ncccn2)CC1,90%
18,CCOc1ncccc1C(=O)OCC(=O)Nc1ncc(C(F)(F)F)cc1Cl,94.3%
19,O=C(Cn1ccc2ccccc2c1=O)Nc1ccc2c(c1)OCO2,92.2%
20,Cn1nnnc1SCC(=O)NCc1ccco1,86.3%
